Hit rate of the full screen: of about 2,300 compounds, about 1,200 (52%) were called active. No rule for the calls is given here. So high a share suggests a set chosen from earlier hits. Some of the results follow. Results with a measured potency or affinity are listed apart.
Test: mammalian cell cytotoxicity, dose response, cytotoxicity control for M. tuberculosis inhibitor project (AID 435019);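 also: lower values mean fewer viable cells so more cytotoxicity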
Settings: cytotoxicity counter-screen; series mostly up to 40 µM

Row | SMILES | outcome
1 | Cn1c(SCc2ccccc2)nc(N)c(N=O)c1=O | inactive
2 | CCOc1ccc(NC(=O)CSc2cn[nH]n2)cc1 | inactive
3 | CCOc1ccc(N=CNc2ccc(OCC)cc2)cc1 | inactive
4 | Cc1ccc(C(=O)N/N=C/C=C/c2ccccc2)cc1 | inactive
5 | COc1ccc(OCCCC(=O)OC(C)C(=O)Nc2ccccc2[N+](=O)[O-])cc1 (stereo not given) | inactive
6 | CCOC(=O)COn1c2c(c3c4no[n+]([O-])c4ccc31)CCCC2 | inactive
7 | Cc1cc(O)c(/C=N/Nc2cccc(Cl)c2)c(=O)o1 | inactive
8 | Cc1cc(=O)n2[nH]c(Nc3cccc(Cl)c3)nc2n1 | inactive
9 | COc1ccc(N2C(=O)C(Cl)=C(Nc3ccccc3O)C2=O)cc1 | inactive
10 | Nc1cnc(-c2ccccc2)nc1Cl | inactive
11 | COc1ccc2[nH]c(=O)c(CNc3cccc(C)c3)cc2c1 | inactive
12 | c1nc2n(n1)C1=C(CCCC1)C1(CCCCC1)N2 | inactive
13 | O=c1oc(-c2ccccc2[N+](=O)[O-])nc2ccccc12 | inactive
14 | CCOC(=O)c1ccc(NC(=S)NCCc2ccc(F)cc2)cc1 | inactive
15 | O=C(CCSc1ccc(Cl)cc1)NC12CC3CC(CC(C3)C1)C2 | inactive
16 | Cc1ccc(CN2C3CCCC2CC(NC(=S)NCc2ccccc2)C3)cc1 (stereo not given) | inactive
17 | O=C(Oc1ccccc1)c1ccccc1OS(=O)(=O)c1ccccc1 | inactive
18 | Cc1cc(N2CCN(C(=O)Nc3ccccc3C#N)CC2)c2ccccc2n1 | inactive
19 | COc1cc(/C=C2\C(=O)N(c3ccc(S(N)(=O)=O)cc3)N=C2C)ccc1OC(=O)c1ccco1 | inactive
20 | CSc1nsc(SCC(=O)Nc2ccc(F)cc2F)n1 | inactive
21 | CC(OC(=O)c1cnc2ccccc2n1)c1ccccc1Cl (stereo not given) | inactive
22 | Cc1nc(N2CCN(c3ccccn3)CC2)c2c(C)c(C(=O)N3CCN(c4ccc(F)cc4)CC3)sc2n1 | inactive
23 | CCOc1ccc(-n2c(O)c(/C=N/Nc3nnc(C)c(=O)[nH]3)c3ccccc3c2=O)cc1 | inactive
24 | CCOc1ccc(NC(C)c2cc(Cl)ccc2O)cc1 (stereo not given) | inactive
25 | CCc1ccc(Nc2n[n+](C)c(-c3ccncc3)s2)cc1 | inactive
26 | Cc1ccc(C(=O)Nc2ccc3c4c(cccc24)CC3)cc1[N+](=O)[O-] | inactive
27 | Cc1nc2ccc(NC(=O)c3ccc([N+](=O)[O-])cc3[N+](=O)[O-])cc2s1 | inactive

Row | SMILES | outcome
28 | O=C1c2ccccc2CC1Sc1nnc(-c2ccncc2)o1 (stereo not given) | inactive
29 | CC(C)NCC(O)c1ccc(O)c(O)c1 (stereo not given) | inactive
30 | CSc1ccccc1C(=O)NC1CCSc2ccccc21 (stereo not given) | inactive
31 | Cc1ccc(C)c(N/C(N)=N/c2nc(C)cc(C)n2)c1 | inactive
32 | CON(C)c1nc(C2CCCCC2)c2cc(C)ccc2n1 | inactive
33 | C/C=C(\C)C(=O)Nc1cccc(C2=NOC3(C2)C[C@H](C(N)=O)N(C(=O)c2cc([N+](=O)[O-])cc([N+](=O)[O-])c2)C3)c1 (stereo not given in full) | inactive
34 | CC(C)CCNC(=O)C(c1ccc(O)cc1)N(C(=O)C1COc2ccccc2O1)c1cccc(O)c1 (stereo not given) | inactive
35 | CCOC(=O)COc1ccc(/C=C2\NC(=S)N(CC)C2=O)cc1 | inactive
36 | Cc1cc2c(ccc3c2no[n+]3[O-])nn1 | inactive
37 | O=C(c1ccc(-c2cccc(C(F)(F)F)c2)o1)N1CCN(c2ccccc2O)CC1 | inactive
38 | CCOC(=O)C(C)Oc1ccc(OCc2ccccc2)cc1 (stereo not given) | inactive
39 | COC(=O)C(C)Oc1ccc2c(c1)O/C(=C\c1ccco1)C2=O (stereo not given) | inactive
40 | Cn1ccnc1-c1nnn(-c2ccc(Cl)c(Cl)c2)n1 | inactive
41 | CC12CCC(=O)N1C(C(=O)Nc1ccc(SC(F)F)cc1)CS2 (stereo not given) | inactive
42 | CCn1cnc2sc(C(=O)Oc3ccc(Br)cc3)c(C)c2c1=O | inactive
43 | COc1ccc(NC(=O)CN(C)C(=O)c2n[nH]c3ccccc23)cc1 | inactive
44 | COc1ccccc1C1CC(c2ccc(Cl)cc2)Nc2ncnn21 (stereo not given) | inactive
45 | CCN(CC)S(=O)(=O)c1cc(C(=O)Oc2cccc(-c3cnc4ccccc4n3)c2)ccc1Br | inactive
46 | Cc1ccc(-c2ccc(C3C(C#N)=C(N)Oc4n[nH]c(C)c43)o2)cc1 (stereo not given) | inactive
47 | CCc1nnc(N/N=C/c2cc(C)c(C)cc2C)n1N | inactive
48 | COc1ccc(-c2nnn(CC(=O)OC3CCCCC3)n2)cc1OC | inactive
49 | CO[C@@H]1[C@@H](OC(N)=O)[C@@H](O)C(Oc2ccc3c(O)c(NC(=O)c4ccc(O)c(CC=C(C)C)c4)c(=O)oc3c2C)OC1(C)C (stereo not given in full) | inactive
50 | O=C(COC(=O)C1=COCCO1)NCc1ccc(Cl)cc1 | inactive
51 | O=Cc1ccc2noc(-c3ccc(Cl)cc3)c2c1 | inactive
52 | O=S1(=O)CCC(N=Cc2ccc(-c3ccc(Cl)cc3)o2)C1 (stereo not given) | inactive
53 | Cc1ccc2cc(C)c(N3CCN(c4ccccn4)CC3)nc2c1 | inactive
54 | Cc1cc(C)c2c(CN3CCN(Cc4ccccc4)CC3)cc(=O)oc2c1C | inactive

Row | SMILES | outcome
55 | Cc1ccc2[nH]c3c(c2c1)CN(C(=O)CN1CCN(c2ccccn2)CC1)CC3 | inactive
56 | C#CCOCCOCCOCCNc1nc(N2CCN(C(=O)C(Cc3ccc(O)cc3)n3cc(C(N)CC(C)C)nn3)CC2)nc(N2CCN(C(=O)C(Cc3cc4ccccc4[nH]3)n3cc(C(N)Cc4ccc(O)cc4)nn3)CC2)n1 (stereo not given) | inactive
57 | CC1(C)CN(c2ccccc2)N(C(=O)c2ccc(C#N)cc2)C1=O | inactive
58 | CCOc1ccc(-n2cc(-c3ccccc3)c3c(=O)[nH]cnc32)cc1 | inactive
59 | CCOc1ccc(N2CC(=O)Nc3ccccc3NCC2=O)cc1 | inactive
60 | Cc1ccccc1-c1nc2cc(N)ccc2o1 | inactive
61 | O=C([O-])c1ccccc1-[n+]1c(-c2ccccc2)cc(-c2ccccc2)cc1-c1ccccc1 | inactive
62 | Cc1nc(-c2ccc(Cl)cc2)sc1C1(C)CC(c2ccc(C#N)cc2)=NO1 (stereo not given) | inactive
63 | CCOc1cc(C(=O)OCc2ccc(C(=O)OC)o2)cc(Br)c1OC | inactive
64 | Cc1ccc(-c2ccnc(=S)[nH]2)cc1 | inactive
65 | CC12CN3CCN(CC(C3)/C1=N\NC(=O)Nc1cccc(Cl)c1)C2 | inactive
66 | CNC(CC(C)C)C(=O)NC1C(=O)NC(CC(N)=O)C(=O)NC2C(=O)NC3C(=O)NC(C(=O)NC(C(=O)O)c4cc(O)cc(O)c4-c4cc3ccc4O)C(O)c3ccc(c(Cl)c3)Oc3cc2cc(c3OC2OC(CO)C(O)C(O)C2OC2C[C@](C)(N)C(O)C(C)O2)Oc2ccc(cc2Cl)C1O (stereo not given in full) | inactive
67 | COc1cc(C)ccc1S(=O)(=O)N1CCN(C23CC4CC(CC(C4)C2)C3)CC1 | inactive
68 | Brc1ccc(-c2nc3ncccn3c2Nc2ccc3c(c2)OCCO3)o1 | inactive
69 | COC(=O)[C@@H](NC(=O)O[C@@H]1C(=O)c2ccc(OC)cc2O[C@H]1c1cccc(C(F)(F)F)c1)C(C)C | inactive
70 | Cc1ccn2nc(S(=O)(=O)Nc3c(F)cccc3F)nc2n1 | inactive
71 | Cc1ccc(OC(=O)CCN2C(=O)c3ccccc3C2=O)cc1C | inactive
72 | O=[N+]([O-])c1ccc(N2CCCCC2)s1 | inactive
73 | Cc1ccc(C)c(C2C(=O)c3ccccc3C2=O)c1 | inactive
74 | NN(Cc1ccccc1)C(=S)Nc1ccc(Cl)c(Cl)c1 | inactive
75 | C=C(C)C1Cc2c(C)nn(-c3nc(C)cc(C)n3)c2C1 (stereo not given) | inactive
76 | O=C(/C=C/c1ccccc1)N1CCN(CCN2C(=O)c3cccc4cccc(c34)C2=O)CC1 | inactive
77 | COc1ccc(C(=O)NNc2ccccc2)cc1OC | inactive
78 | O=C(CSC1=Nc2ccccc2C2=NC(c3ccccc3)C(=O)N12)NC1CCCCC1 (stereo not given) | inactive
79 | CN1C(=O)CC(c2ccccc2)C1=O (stereo not given) | inactive
80 | c1ccc(NNC2=NCCCCC2)cc1 | inactive
81 | COc1cc(/C=C/c2cc[n+](C)cc2)ccc1OCC(=O)Nc1ccc(Cl)c(Cl)c1 | inactive

Row | SMILES | outcome
82 | COC(=O)c1ccc(NC(=S)NC(=O)C2CCC2)cc1 | inactive
83 | CC1(c2ccc(Cl)c(Cl)c2)NC(=S)N2C1NC(=S)N2c1ccccc1 (stereo not given) | inactive
84 | Cc1cc(-c2ccc(Cl)cc2)c2cnn(C(C)C)c2n1 | inactive
85 | Cc1ccc(-c2nc3ccsc3c(=O)o2)cc1 | inactive
86 | COC(=O)C(C)Oc1ccc(-c2nccc(-c3ccccn3)n2)cc1 (stereo not given) | inactive
87 | CCCCSCCCNC(=O)c1cn(CC)c2ccc(S(=O)(=O)N3CCOCC3)cc2c1=O | inactive
88 | COc1ccc(C(=O)C[n+]2ccc3c(c2)nc(-c2cc(OC)c(OC)cc2OC)n3C)cc1 | inactive
89 | Nc1nc(CN2CCN(c3ccccc3F)CC2)nc(N2CCCc3ccccc32)n1 | inactive
90 | CCCc1cc(-c2nc(-c3ccc(Br)cc3)cs2)ccn1 | inactive
91 | CC(=O)c1cccc(NC(=O)C2C3C=CC(C3=C(c3ccccc3)c3ccccc3)C2C(=O)O)c1 (stereo not given) | inactive
92 | CCOc1ccc(NC(=O)CSc2nc(O)c(C)c(=O)n2-c2ccc(F)cc2)cc1 | inactive
93 | COc1cccc(C(=O)NC2CC3CCCC(C2)N3CC(=O)Nc2ccc(N(C)C)cc2)c1 (stereo not given) | inactive
94 | Cc1ccc2c(c1)c1c3n2CCN=C3CCC1 | inactive
95 | CC(C)Nc1nc(NC(C)C)nc(N(C)N)n1 | inactive
96 | CCOc1cccc(C=Nc2cc(C)cc(C)c2O)c1O | inactive
97 | O=[N+]([O-])c1ccc(-c2ccc(/C=N/c3c(-c4ccco4)nc4ccccn34)o2)cc1 | inactive
98 | O=[N+]([O-])c1cc(-c2ccc(/C=N\n3cnnc3)o2)cc([N+](=O)[O-])c1 | inactive
99 | CCCCCC1CC(CC(=O)NC(=S)Nc2ccc([N+](=O)[O-])cc2)C(=O)O1 (stereo not given) | inactive
100 | CCOC(=O)C(C)Sc1ncnc2c1nnn2-c1ccc(F)cc1 (stereo not given) | inactive
101 | COc1ccc(-c2ccc(C#N)c(SCC(=O)OCc3ccccc3)n2)cc1OC | inactive
102 | CC1(C)C2CCC1(C)C(OCC[N+](C)(C)CC(=O)OC1CCCCC1)C2 (stereo not given) | inactive
103 | CC(=O)CCSc1ncnc2sc(-c3ccccc3)cc12 | inactive
104 | Nn1c(SCc2ccccc2)nc2ccccc21 | inactive
105 | COC(=O)CCc1nc2c(C#N)c(-c3ccc(Cl)cc3)ccn2n1 | inactive

Reference: PubChem BioAssay AID435019 (Southern Research Specialized Biocontainment Screening …, 2010)
